# Source: ChEMBL document CHEMBL3988442, “University of Dundee, Small-Polar-MMV Screening Library” (2021)
# About 13,000 (27%) of roughly 48,000 compounds showed an effect of 50% or more. Some of the results follow.
# System: Wolbachia pipientis
# Assay: Anti-Wolbachia Cell-Based Screen
# Type: functional
# Set-up: scale not given: in the data most compounds retested in dose-response had high values
# Conditions: 5 µM
row,SMILES,Percent Effect [%]
1,CC1CS(=O)(=O)CCN1Cc1ccccc1OCC(F)(F)F (centres undefined),-0.5987
2,Cc1ccc(NC(=O)CN[C@H](C(N)=O)C(C)C)cc1F,-36.68
3,O=C(c1cnccn1)N1CCN(Cc2cccnc2)c2ncccc2C1,97.13
4,Cc1nonc1-c1nc(C(C)C)nn1-c1ccc2c(c1)OCO2,-15.14
5,Cc1nc(N)ncc1C(=O)N1CCCC(CCc2ccccc2F)C1 (centres undefined),102.1
6,Cc1cc(C(=O)N2CCn3cnc(COCC4CC4)c3C2)no1,-11.47
7,CC(=O)N1C[C@H](NS(=O)(=O)N2CCOCC2)[C@@H](c2ccc(C)o2)C1,-11.37
8,Cc1nc(CN2CCCC(NCc3cnn(C)c3)C2)no1 (centres undefined),104.5
9,Cn1cnc2c1C(COCC1CCOCC1)CN(C(=O)C1CC=CC1)C2.O=C(O)C(F)(F)F (centres undefined),-7.237
10,Cc1cc(C)n(CCNCc2cc(-c3ccc(Cl)cc3)c[nH]c2=O)n1,101
11,O=C(NCC1CC1)C1CN(C(=O)c2ccnnc2)CC12CCOCC2 (centres undefined),-9.874
12,Cc1ccc(OCC(=O)Nc2cnccc2SCCCO)cc1C,-7.18
13,Cc1ccc(NC2(C(=O)NC(C)c3ncn[nH]3)CCCC2)cc1 (centres undefined),4.641
14,FC1(F)CCN(c2ccccc2)CC12CCN(c1ncccn1)C2 (centres undefined),4.725
15,CCOC(=O)Cn1ccc2cc(NC(=O)N3CCSCC3)ccc21,-0.3314
16,Cc1cc(C)n(-c2cncc(N3CCC(C(=O)N(C)C)CC3)n2)n1,-4.811
17,NC(=O)CN(CC(N)=O)Cc1cccc(Oc2ccccc2)c1,-1.216
18,OCC(O)CSCc1nnc(-c2cccc(F)c2)o1 (centres undefined),6.518
19,CN1CCCCC[C@@H]2[C@@H]1[C@H](c1ccccc1)CN2C(=O)c1ccccn1,114.6
20,Cc1ccc(C(=O)NC2CCCN(C)C2)c(=O)[nH]1 (centres undefined),91.25
21,CN1CCCC[C@@H]2[C@H]1[C@@H](c1ccccc1)CCN2C(=O)c1cccnc1,94.07
22,CNC(=O)c1cccc(NC(=O)NCc2ccccc2)c1C,3.946
23,CC1CN(CC(=O)Nc2cccnc2)CCN1c1nccs1 (centres undefined),0.898
24,CC(C)c1cc(N2CCC(CCC(=O)NC3CC3)CC2)n2nccc2n1,7.052
25,CC(=O)NCC1CCN(CC2CCOc3ccccc3C2)CC1 (centres undefined),6.943
26,Cn1c(C2CC2)nc2c1CCN(CC(=O)Nc1nncs1)C2,-1.4
27,O=C(c1ccco1)N1CCN(Cc2nc(C3CC3)no2)CC1,-17.27
28,COc1ccc(C(=O)N2CCCC(NC(=O)C(C)C)C2)c(O)c1 (centres undefined),103.8
29,Cc1ccccc1C(C)NC(=O)CN1CCN(Cc2ccc(Br)s2)CC1 (centres undefined),1.299
